The record followed here is PubChem BioAssay (NCI).

About 83,000 compounds went through this panel and 20% of them were active in at least one assay; those are over-represented in the sample as a whole.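 A percent growth of 40 corresponds to 60% growth inhibition; 0 means no net growth; -100 means all cells died. Active threshold: below 10.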 Unmarked numbers belong to inactive results. Activity calls are given as the source filed them.

The test deals with HL-60(TB) leukemia. Nature of the test: NCI-60 one-dose screen, 48 h (100 = growth as untreated, 0 = no growth, -100 = all killed). To be noted: 10 µM unless noted.
For `Nn1c(N/N=C/c2nc3ccccc3s2)n[nH]c1=S`, the growth was 136%.
Take `CCOP(=O)(OCC)OC[C@]12CC[C@@H](C)[C@H](C)C1C1=CC[C@@H]3[C@@]4(C)CCCNC(C)(C)[C@@H]4CC[C@@]3(C)[C@]1(C)CC2` (stereo not given in full): the growth was -67.7% (active).
With `CCNC(=O)N1CCc2cc(OC)c(OCCc3ccc(OC)cc3)cc2C1c1ccc(Cl)cc1C` (stereo not given) the figure was 12.2%.
With `CSCCC(C(=O)O)N1C(=O)/C(=C/c2ccc(O)c(O)c2)SC1=S` (stereo not given), the growth is 103%.
The result for `O=c1oc2ccc(-c3ccc(F)cc3F)cc2c(=O)n1-c1ccc(F)c(F)c1` reads -18.9% (active); that for `COc1cc(Cn2cc3c(c2)-c2onc(CN4CCOCC4)c2CC3)cc(OC)c1OC`, 99.9%.
`OC1CCN(CCCOc2c3ccc(Cl)cc3nc3c2oc2ccc(Cl)cc23)CC1`: the growth is 22.4%.
Take `O=C(CSc1nc2ccccc2c(=O)n1-c1ccc(S(=O)(=O)Nc2ccc(Cl)nn2)cc1)Nc1ccc(S(=O)(=O)Nc2ccc(Cl)nn2)cc1`: the growth was 96.4%.
With `O=C(c1ccc(O)cc1)C1[C@H](c2ccc(Cl)cc2)[C@@H](c2ccccc2)NC12C(=O)Nc1ccc(Cl)cc12` (stereo not given in full) the figure was 38.5%; with `Cc1c(C(=O)/C=C/c2ccc(Cl)cc2)nnn1-c1ccc2oc(=O)ccc2c1`, 92.9%; with `O=[N+]([O-])c1ccc(-c2nnc(SCc3ccc(O)c4ncccc34)o2)cc1`, 13.7%.
As to `O=C1Nc2cc(OC(F)(F)F)ccc2Oc2ccc(-c3ccnc(N4CCNCC4)c3)cc21`, the growth was -41.4% (active).
For the molecule `C=C1CC[C@@H]2[C@](C)(CO)[C@H](O)CC[C@@]2(C)[C@@H]1C/C(O)=C1\CCOC1=O`, the growth is 95.3%.
With `Oc1ccc(-c2nnc(SCc3ccc(O)c4ncccc34)n2-c2ccccc2)cc1` the figure was 1.26% (active); with `NC(=O)n1c(=O)n(-c2cccc(C(F)(F)F)c2)c(=O)c2cc(-c3ccc(F)cc3F)ccc21`, -49.4% (active).
For `CC(C)(C)Nc1nc2c(OCCc3ccccc3)cccn2c1-c1ccc(Cl)cc1`, the growth was -27.8% (active).
Consider `O=C(c1ccc(O)c(C(=O)N2Cc3ccc(OCCC[P+](c4ccccc4)(c4ccccc4)c4ccccc4)cc3C2)c1)N1Cc2cccc(F)c2C1`, for which the growth was 57.8%.
`O=C(NNc1nc2cc(F)c(F)cc2n2c(CN3CC4CNCC4C3)ccc12)c1cnccn1` (stereo not given): the growth was -1.93% (active).
In the case of `O=C1CSC(=O)N1Cc1cc2ccccc2nc1Cl`, the growth was 101%.
With `COc1cc(/C=C/C(=O)c2ccc(C(F)(F)F)cc2)ccc1Oc1nc(NCCO)nc(N2CCOCC2)n1` the figure was 53.4%.
With `C#C[C@]1(O)CC[C@H]2[C@@H]3CC=C4c5sc(C6CCOCC6)nc5CC[C@]4(C)[C@H]3CC[C@@]21C` the figure was 56.7%; with `COc1ccc2[nH]cc(-c3nn4cc(-c5ccncc5)nc4s3)c2c1`, 54.9%.
For `O=C(Oc1ccc2ccc(=O)oc2c1)c1ccc(Cl)cc1`, the growth was 106%.
Take `C1=CC(c2nn3c(-c4ccccc4)nnc3s2)=Cc2ccccc2O1`: the growth is 37%.
Consider `O=C(CSc1nc2ccccc2c(=O)n1-c1ccc(Cl)cc1)N/N=C/c1ccc(N2CCCCC2)cc1`, for which the growth is 108%.
As to `IP(CCCSc1n(Cc2ccc3ccccc3c2)c(-c2ccccc2)c(-c2ccccc2)[n+]1Cc1ccc2ccccc2c1)(c1ccccc1)(c1ccccc1)c1ccccc1`, the growth is -29.1% (active).
As to `Nc1c(C(=O)c2ccc(Br)cc2)oc2nc(-c3cnccn3)cc(-c3cccs3)c12`, the growth is 100%.
As for `COc1ccc(OC)c([C@H]2c3[nH]c4ccccc4c3C[C@H]3C(=O)N(CCCCCCC(=O)NO)CC(=O)N23)c1`, the growth is 91.1%.
Take `COc1cccc2cc(-c3cc4ccccc4[nH]3)/c(=N\NC(=O)c3ccc(Cl)cc3)oc12`: the growth is -11.8% (active).
Consider `O=C(O)CCCCCN1C(=O)/C(=C/c2ccc(O)c(O)c2)SC1=S`, for which the growth was 101%.
For `O=C(CCn1c[n+](CC(=O)c2ccc(-c3ccccc3)cc2)c2ccccc21)Nc1cccc2cccnc12`, the growth was -42.3% (active).
The result for `CCO/C=N/C1=C(C#N)C(c2ccc(Cl)cc2)c2sc3c(C)cccc3c2O1` (stereo not given) reads -12.7% (active); that for `Cc1csc(Nc2cccc(Nc3nc(C)cs3)c2)n1`, 77.3%.
Take `Cc1cc(Br)ccc1-n1cc(C#N)c(N)c1C(=O)c1ccc(Br)cc1`: the growth is 110%.
With `CC(=O)Nc1cc(F)cc(-c2ccc3[nH]cc(-c4ccccc4)c3n2)c1` the figure was 7.81% (active); with `Nc1ncc(-c2ccc3ncnc(N4CCc5cc(F)c(F)cc54)c3c2)cn1`, 37.1%; with `O=C1[C@@H]2Cc3c([nH]c4ccccc34)[C@H](c3c(Cl)cccc3Cl)N2C(=O)CN1C1CCN(Cc2c(F)cccc2F)CC1`, 109%.
Take `CCCC(=O)NC(c1cccnc1)c1cc(C(C)=O)c2cccnc2c1O` (stereo not given): the growth is 24.9%.
The result for `CCOC(=O)/C(F)=C/C1CC1C1CCCCC1` (stereo not given) reads 98.7%.
Consider `O=C(CSc1cc[n+](CCCCO)c2ccccc12)n1ccc2ccccc21`, for which the growth is 106%.
